# The supplement of paper PMC6555819
# Experiments:
# Assay in all cases: PBM binding z-score (relative to random genomic background probes); higher = stronger binding; sequences stand for … in GC…GCGATTGACAGCGTAGAATGAAGG
# [1] = test system: RARb homodimer (NR concentration 270 nM)
# Method in brief: (§1)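 Ligand-free nuclear receptor dimers were applied to custom Agilent 4×180K protein-binding microarrays whose double-stranded probes carried direct-repeat seeds, single-nucleotide variants, half-site ablations and random human genomic background sequences in 34-nt variable regions. Incubation lasted 1 h. Binding z-scores were computed against the random background probes from regression-normalized fluorescence.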
# [2] = test system: RARg:RXRa (NR concentration 270 nM, RXRa partner concentration 90 nM)
# Method in brief: as §1
# [3] = test system: RARg homodimer (NR concentration 270 nM)
# Method in brief: as §1
# [4] = test system: RXRa DBDmut IVT, anti-RXR (DBD mutation: RXRa K156A/R161A, NR concentration 90 nM)
# Method in brief: as §1
# [5] = test system: RXRa homodimer (NR concentration 180 nM)
# Method in brief: as §1
# [6] = test system: THRa:RXRa (NR concentration 90 nM, RXRa partner concentration 90 nM)
# Method in brief: as §1
# [7] = test system: THRa homodimer (NR concentration 90 nM)
# Method in brief: as §1
# [8] = test system: VDR homodimer (NR concentration 270 nM)
# Method in brief: as §1
Sequence,PBM binding z-score [1],PBM binding z-score [2],PBM binding z-score [3],PBM binding z-score [4],PBM binding z-score [5],PBM binding z-score [6],PBM binding z-score [7],PBM binding z-score [8]
CCTAGCAGCCCAATCTGGGTCACTCAAGGCTTGA,1.77,0.615,0.301,-0.241,0.56,2.28,0.424,-0.324
GCTACTTGGTCAGTAAAAGGTCACACACCGGTCG,5.14,5.37,5.09,0.64,5.41,3.55,2.08,2.09
TCATATAGGTAAAAGGTGAAAGTTGGTGTGGTAA,2.19,2.24,0.981,1.89,3.27,1.9,0.96,0.577
GCAGACAGGTGAAACGCAGGTATCTCAGGGTGGC,0.0151,0.137,0.315,-0.484,0.588,0.272,-0.471,-0.528
CAGCCTCGGTCAGGGCCAGTATAGGAGGAACGTT,1.31,0.85,1.86,-0.961,-0.355,-0.5,-0.413,-0.875
ATCTCTAGGTATCCAAGTTCAGTGAATGCCGAAC,1.46,0.373,0.76,0.842,0.354,0.837,0.736,2.5
ACTAGCAGGCCAAGGGACACTCAAGATTAGTCCG,0.745,0.424,0.835,-0.24,-0.0147,-0.112,-0.143,-0.433
TAGCCTAGGTCAGATCGGGCCAGTATTCGCTATA,2.1,2.86,3.71,-0.442,1.37,4.14,-0.138,-0.518
GCTAGTTCGTCAGTAAAAGGTCACACACCGGTCG,5,5.12,4.64,2.51,5.36,3.72,1.98,2.88
CCTCGCAGGCCAGGGTCACTCAAGCATTTCGCTT,2.71,2.93,2.2,0.363,3.06,2.84,1.2,1.43
GCTAGCTGGTCAGTAAAAGGTCACACACCGGTCG,4.99,5.88,4.93,0.376,5.62,3.34,1.36,1.37
GATACAGGGTCAGGGCCAGAGTACGCGTATTGAT,3.15,4.29,4.19,0.901,4.15,2.89,0.838,1.2
TCATATAGGTGATACAGGTGAAAGTCGGCATCTA,1.08,0.874,0.742,1.16,1.34,0.983,0.0719,0.258
CGTCAAAATTCAAGGTAACGTAACAGAAAGCAGC,0.985,0.175,0.447,-0.0025,0.308,1.64,1.15,0.24
ACTAGCAGGCCAAGTTTGGGTCACTAAAACAAAG,2.17,2.1,1.53,-0.281,0.88,2.52,0.917,0.383
ACTAGTTGGTCAGCTCAGGTCACACACAATTCGG,3.56,2.3,2.88,0.763,1.93,4.66,4.32,1.46
CGTCCAAGGTCATAGGAAGTCAGTGAAGACAGAT,3.7,5.5,5.7,3.77,5.28,3.81,2.31,2.43
CCTTACGGGTCAATGACAGGTTATAGCATTTGGA,3.12,5.64,4.22,1.9,4.58,2.59,-0.0254,1.18
CGTCTAAGTTCAACTAAGGTAACGTAAAGCACGC,3.13,4.18,4.79,4.84,3.54,4.95,2.6,4.24

Sequence,PBM binding z-score [1],PBM binding z-score [2],PBM binding z-score [3],PBM binding z-score [4],PBM binding z-score [5],PBM binding z-score [6],PBM binding z-score [7],PBM binding z-score [8]
CCTTACGGGTCACTGACAGGTTTTAGCATTTGGA,3.06,4.89,4.41,1.81,4.92,2.53,0.0377,1.01
ATCTCTAGGTAACCAGTTCAGTGAAAGAGAGGAC,1.05,0.822,0.768,0.358,0.791,1.35,1.18,1.35
CAAACTAGGTCACCGGAAGCTCAAAGTCCGCATG,3.48,4.84,5.66,1.98,3.81,3.38,1.92,0.814
TCGAGTAGGTTACCAATGCGGCATTCAGCTTTCT,-0.23,0.0889,0.12,0.365,0.498,-0.131,-0.859,-0.937
ATATGTAGGTTACATCCGGGTCATTCCGGCTATG,2.71,3.56,2.07,1.21,2.92,3.61,2.3,2.99
TAGCCGAGGTCATTGGGCCAGTATAGTACGCATC,3.98,5.93,5.86,4.42,6.61,4.01,2.77,5.01
ACTCGGAGGACAAAGCTCAGAGCTACGCCAGTGA,-0.345,0.103,0.826,0.394,-0.292,0.233,-0.675,-0.243
ACTATCAGTTGACTTAGGGCAACCGATACGACGC,0.986,0.641,1.1,0.226,0.399,1.46,0.315,0.169
ATCTCTAGGTAATAAGTTCAGTGAAAGAGAGGAC,2.13,1.53,1.59,1.23,0.755,1.64,1.31,2.41
CTCGAAAGGTCGGTTGAGCTGAGTATACGGATAA,1.27,2.09,2.29,0.709,1.74,0.825,-0.574,-0.476
TCATATAGGTAAAACAGGTGAAAGTCGGCATCTA,0.437,0.572,0.226,1.71,1.1,0.827,0.0853,-0.37
CTCGAAAGGTCGGTTGAGGTGAGTCTACGGATAA,2.36,2.73,2.99,1.03,2.34,5.01,1.58,0.44
CCTTACGGGTCAAGAGGTTATAGCACGACGAGCG,3.87,6.11,4.75,0.748,6.11,2.92,0.0618,1.17
CGTCCAAGGTCAGCAGGTCATTGAAAGCGACGTG,5.08,6.83,6.69,2.59,6.04,4.26,2.98,2.36
ATCTCTATGTAAAGATAGTTCAGTGAATGCAAAT,0.692,0.486,0.571,0.0227,0.467,0.271,-0.195,0.366
ACTCGGACGACAAAGGTCAGAGCTACGCCAGTGA,4.21,4.65,4.6,-0.0196,4.83,2.75,-0.0567,0.688
TCTTGTAGATAAAAGGTTAAGAAAGCCGAAGCCT,1.42,1.43,0.971,1.2,2.28,1.14,-0.62,0.00564
TCGAGTAGGTTAGGGGCACTCAGAATGGCGTCGA,0.798,0.322,0.17,0.247,0.488,0.572,0.0941,0.0717
CCTAGTTGGTCAAGATCACACACGCTATAGGTAC,0.785,0.893,1.22,0.493,0.581,0.0913,0.528,0.699

Sequence,PBM binding z-score [1],PBM binding z-score [2],PBM binding z-score [3],PBM binding z-score [4],PBM binding z-score [5],PBM binding z-score [6],PBM binding z-score [7],PBM binding z-score [8]
CAGACTAGGTCAGGGCCAGTATAGGAGGAACGTT,2.28,2.67,3.34,-0.345,1.3,1.65,0.0626,-0.295
TCTATTAGTTGAAGGGCATCCGACGAGTCCGTTT,0.904,0.374,0.361,1.86,0.598,0.0886,0.288,1.51
TCGAGTAAGTTAGGGGCATTCAGAATGGCGTCGA,0.241,0.189,-0.154,0.53,0.495,1.08,-0.16,0.751
TCTTGTAGATCAAAGGTTACGAAAGCCGAAGCCT,1.9,2.29,1.06,0.663,3.64,1.66,-0.301,-0.125
TCTTGTAGATCAGTAGAGGTTAAGAAAGTGCGCT,1.26,0.475,0.344,0.802,1.24,1.88,-0.288,0.245
CCCGACAGGTGAGAAGGTAACTCAGCCTCGATTA,0.604,0.562,0.328,-0.142,0.298,0.229,0.474,-0.11
CCTATTAGTTGACGATAAGGGCAACCGAAGCTCG,1.43,0.95,0.873,0.16,0.582,1.57,0.591,0.415
ATCGAAAGGTCGACGAGGTGAGTAGACACCGTTT,2.83,4.43,3.75,0.736,4.27,3.85,0.861,0.955
ACTCGCAGGCCAAGTTTGGGTCACTCAAACAAAG,2.5,2.65,1.73,0.0285,0.756,2.72,1.1,0.548
GTACCAAGGTGAATAGGTCGATGATGAGTAGGCG,1.77,2.49,1.57,-0.426,1.86,1.52,0.425,0.182
AGTCAAAGTACAGGACGAGGTAACGTAAAGCACG,0.274,0.526,0.919,-0.155,0.598,1.39,0.878,-0.0315
AGAACGAGGGCACGCTGAGTAGATAGCAGAGTAG,0.843,1.94,2.23,1.58,1.45,1.58,-0.259,0.46
CCTTACGGGTCACGAGCTTATAGCACGACGAGCG,3.08,5.67,5.35,1.94,6.23,3.07,0.145,0.809
CTAACAAGGTGAACAAGGTCGTTGATTACTATTC,1.94,1.79,1.76,1.6,1.84,3.24,1.84,2.19
CCTAGTTGGTGAGGAGGTCACACACCGGATATGA,3.83,4.09,3.23,0.474,3.91,3.34,2.03,2.53
TTACCAAGGTGAGCTGAGGTAGTTGATCCAACTC,0.264,-0.0541,0.00581,-0.913,-0.0499,3.02,0.0435,-0.88
GCGACGGGGGCATCAGCAGGTTACCATAACTTAA,2.43,5.01,2.7,3.03,3.26,3.25,1.61,1.88
GCTTACGGGTCAAAGGTTATAGCATGAATAGAAT,3.25,6.76,4.71,2.42,9.18,4.02,0.25,1.58
